TRPV1 agonist: HTS Assay for Compounds that Act as Agonists of the Vanilloid Receptor 1 | TRPV1-expressing cells, Fluo-8 calcium influx, agonist mode | activation, % at 8.33 µM | 320,000 tested, 0.19% active; in the data active means activation above about 80%; inconclusive means between about 30% and that limit; further: 0% is about no effect
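TRPV1-expressing cells were cultured overnight at 35.5C and loaded with Fluo-8 calcium dye for 40 to 90 min at room temperature. After a 10 s baseline, compound was added and calcium influx was read kinetically for 3 min (ex 480/em 520 nm).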
hERG WT inh: qHTS for Inhibitors of KCHN2 3.1: Wildtype qHTS; activity change, % at 1.84 µM; U2OS, BacMam KCNH2, thallium flux FluxOr; active compounds read low; 340,000 tested, 0.37% active;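 active means maximum activity change below -70%; inconclusive means maximum activity change between -70% and -50%; inactive means maximum activity change above -50%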; further: on the % scale 0 is the no-effect control and ±100 the full control effect
Target sequence (Q12809 whole entry, looked up): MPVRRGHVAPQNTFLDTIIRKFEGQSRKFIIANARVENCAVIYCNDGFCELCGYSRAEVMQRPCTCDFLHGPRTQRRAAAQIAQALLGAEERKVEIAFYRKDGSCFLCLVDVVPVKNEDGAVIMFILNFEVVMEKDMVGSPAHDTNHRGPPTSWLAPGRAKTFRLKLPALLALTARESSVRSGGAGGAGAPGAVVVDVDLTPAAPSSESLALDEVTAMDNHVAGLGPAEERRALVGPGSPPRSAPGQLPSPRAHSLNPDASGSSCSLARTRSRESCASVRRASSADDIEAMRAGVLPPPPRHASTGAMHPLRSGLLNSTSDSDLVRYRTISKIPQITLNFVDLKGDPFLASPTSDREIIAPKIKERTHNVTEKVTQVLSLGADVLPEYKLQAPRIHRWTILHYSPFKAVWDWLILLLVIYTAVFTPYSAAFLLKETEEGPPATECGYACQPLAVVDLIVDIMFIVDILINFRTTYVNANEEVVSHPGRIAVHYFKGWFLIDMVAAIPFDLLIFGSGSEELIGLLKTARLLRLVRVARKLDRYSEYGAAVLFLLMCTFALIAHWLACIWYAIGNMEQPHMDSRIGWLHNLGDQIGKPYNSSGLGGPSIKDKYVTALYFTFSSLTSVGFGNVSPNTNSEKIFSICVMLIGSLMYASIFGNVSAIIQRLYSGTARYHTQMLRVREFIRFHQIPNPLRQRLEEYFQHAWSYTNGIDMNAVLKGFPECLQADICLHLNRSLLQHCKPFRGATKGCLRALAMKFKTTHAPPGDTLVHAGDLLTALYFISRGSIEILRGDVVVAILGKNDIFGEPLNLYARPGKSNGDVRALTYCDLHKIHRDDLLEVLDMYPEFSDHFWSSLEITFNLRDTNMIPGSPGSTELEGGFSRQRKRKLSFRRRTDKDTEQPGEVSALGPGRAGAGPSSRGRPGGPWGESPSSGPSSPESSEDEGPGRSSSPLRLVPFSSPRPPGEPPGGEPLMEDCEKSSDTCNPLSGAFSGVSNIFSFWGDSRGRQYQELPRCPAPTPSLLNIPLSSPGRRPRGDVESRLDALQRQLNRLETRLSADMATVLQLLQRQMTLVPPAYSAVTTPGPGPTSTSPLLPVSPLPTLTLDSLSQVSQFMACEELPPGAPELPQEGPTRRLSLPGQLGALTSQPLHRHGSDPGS
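U2OS cells transduced with wild-type KCNH2 virus are loaded with FluxOr dye for 45 min, and thallium flux is measured in kinetic reads before and after stimulation buffer. Rate constants are normalized to DMSO controls.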
MBNL1-CUG inh: qHTS Assay for Inhibitors of MBNL1-poly(CUG) RNA binding | Potency, µM (highest dose often 57.5 µM), for inactives: at the highest dose activity change, negative = inhibition, actives largely listed as inhibitors | Muscleblind-like protein 1 (Homo sapiens), Q9NR56 | 280,000 tested, 0.036% active | TR-FRET MBNL1-His/biotin-(CUG)12 binding, 665/545 ratio; active means well fitted inhibition curve with a large enough effect in the signal ratio, with a control signal flat, not every such curve was filed as active; inconclusive means small, poorly fitted or top-dose-only effect, or effect the other way, or a change in a side signal; inactive means no such curve, though single readings can be large or run the other way; the % refers to the signal ratio; further: potency means the concentration at half of the fitted maximal effect; on the % scale 0 is the no-effect control and ±100 the full control effect
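Ratiometric TR-FRET (665 over 545 nm, excitation 340 nm) tracks disruption of MBNL1-His/biotin-(CUG)12 complex after 60 min at room temperature, with compounds at 92 nM to 58 uM final.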
KCNH2 3.1 block: qHTS for Inhibitors of KCHN2 3.1: Mutant qHTS. Potassium voltage-gated channel subfamily H member 2, brain isoform KCNH2 3.1 (human). U2OS KCNH2 3.1, thallium flux FluxOr; active compounds read low. activity change, % (tested at about 1.8 µM). 340,000 tested, 0.95% active. AID 720553, 2013;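 active means maximum activity change below -70%; inconclusive means maximum activity change from -70% to -50%; inactive means maximum activity change above -50%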;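 further: thallium influx rate constant from kinetic fluorescence after stimulation buffer; on the % scale 0 is the no-effect control and ±100 the full control effect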
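Virally transduced U2OS (3.1 isoform, 4 h infection in dark at RT) → overnight 37 C → FluxOr + Red40 in HBSS/HEPES, 45 min → stimulation buffer, 2 min kinetic read → rate constant vs DMSO controls.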
TRPV1 PAM: HTS Assay for Compounds that Act as Potentiators of the Vanilloid Receptor 1 | Transient receptor potential cation channel subfamily V member 1 (Homo sapiens), Q8NER1 | TRPV1-expressing cells, Fluo-8 calcium influx, capsaicin EC20 potentiation | potentiation, % at 8.33 µM | 320,000 tested, 0.02% active | AID 540277, 2011; in the data active means potentiation above about 80%; inconclusive means between about 30% and that limit; further: 0% is about no effect
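Cells expressing TRPV1 were dye-loaded with Fluo-8 and read kinetically: 10 s baseline, 3 min after compound (agonist portion), then 2 min after EC20 capsaicin (allosteric enhancer portion). Calcium-bound dye fluorescence at 480/520 nm.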
* marks the source's active call; other numbers are inactive results; i = inactive; ? = inconclusive; / = no result shown; + = active, no number. A selection: hits, their analogues and other compounds. The true share with any hit is near 1.3%.

SMILES	TRPV1 agonist	hERG WT inh	MBNL1-CUG inh	KCNH2 3.1 block	TRPV1 PAM
COc1cccc(CC2(CO)CCCN(Cc3ccccc3Cl)C2)c1 (configuration not stated)	24	43	-3%	3	-12
COc1ccccc1/C=C(/C(=O)OCC(=O)Nc1cc(C)ccc1C)c1ccccc1	-5	+	/	-3	7
CCOC(=O)N1CCN(C(=O)c2ccc(N3CC4CC(C3)c3cccc(=O)n3C4)c(NC(=O)c3ccc(F)cc3)c2)CC1 (configuration not stated)	-1	-163*	-4%	2	-4
CCOC(=O)c1nc(C)sc1-c1ccnn1S(=O)(=O)c1cccc(Cl)c1	19	-135*	/	6	17
COc1cc(C)c(CN2CCN(CC(=O)Nc3ccccc3C(=O)NC3CC3)CC2)cc1OC	2	-83*	/	-107*	-2
O=C(C1=C[C@@H](c2ccc3c(c2)OCO3)C[C@@H](OCCCCO)O1)N1CCOCC1	16	-5	16%	15	-9
COc1ccccc1NC(=O)C(C)OC(=O)CSCC(=O)Nc1cc(C)on1 (configuration not stated)	0	-9	/	-7	4
COC(CNC(=O)c1ccc2c(c1)ncn2C1CCCCCC1)OC	8	-14	-10%	8	-14
COc1ccc(CN2CCN(Cc3ccc(C(F)(F)F)cc3)CC2)c(OC)c1	7	-41	2%	-101*	5
Oc1ccc(Br)cc1C1C=C(c2ccc3c(c2)OCO3)NC(c2c(F)cccc2Cl)N1 (configuration not stated)	4	/	/	/	21
O=C(CSc1ccc(Cl)cc1)N1CCN(c2ncc(C(F)(F)F)cc2Cl)CC1	?	28	-9%	-124*	4
c1ccc(CN2CCN(c3nc(NCc4ccco4)c4ccccc4n3)CC2)cc1	0	-48	?	-108*	?
CCN(CC)c1ccc(S(=O)(=O)N2CCOCC2)cc1NC(=O)CSc1nncs1	-8	-215*	/	-187*	-4
COc1ccc2[nH]c(C(=O)N3CCC(n4nccc4NC(=O)C4CC4)CC3)c(C)c2c1	2	-2	3%	0	5
COC(=O)C(Sc1ccc(Cl)cc1)C1SC(=S)N(Cc2ccccc2)C1=O (configuration not stated)	/	15	/	25	/
C=CCN(C(=O)CSc1nc2ccsc2c(=O)n1Cc1ccccn1)c1ccccc1	-4	-9	0%	-91*	8
Cc1nnc(SC(C)C)n(N)c1=O	2	3	/	11	-3
CC1CCCCC1Nc1nc2ccc(Cl)cc2n2cnnc12 (configuration not stated)	18	-1	-2%	-8	-22
CCOc1ccc(-c2nc[nH]c2[N+](=O)[O-])cc1	-2	-9	?	-198*	-2
O=C(Cn1nnc(-c2ccc(OCc3ccccc3F)cc2)n1)N1CCOCC1	1	25	-1%	-90*	19
COc1ccc(OCC(=O)Nc2c(C(=O)N(CCN(C)C)Cc3ccco3)oc3ccccc23)cc1	9	?	0%	-111*	5
CCN1CCN(CCC(=O)Nc2ccccc2C)CC1	1	-4	8%	7	-10
COc1ccc(NC(=O)CN2CCN(CC(=O)Nc3ccc4c(c3)OCO4)CC2)cc1	1	-79*	-7%	/	3
COc1cccc(-c2cc(C(=O)N3CCc4ccccc4C3)[nH]n2)c1	29	-302*	-7%	9	-17
COc1ccc(C2=Nc3ccc(Br)cc3C(c3ccccc3)N2CC(=O)NN)cc1 (configuration not stated)	7	-8	6%	-72*	-8
SMILES	TRPV1 agonist	hERG WT inh	MBNL1-CUG inh	KCNH2 3.1 block	TRPV1 PAM
CCCCS(=O)(=O)Nc1ccc(C)cn1	-4	0	/	-2	7
CCN(CC)S(=O)(=O)c1cccc(NC(=O)CCNC(=O)NC23CC4CC(CC(C4)C2)C3)c1	16	-12	/	16	-8
COc1ccc(Cl)cc1C(=O)Nc1ccccc1N1CCN(C(=O)C(C)C)CC1	4	-90*	13%	-10	7
CCCCCCN1C[C@@H](O)[C@H](n2cc(COC(=O)c3ccccc3)nn2)C[C@@H]1c1ccccc1	/	1	/	-1	/
O=C(c1ccc(C(F)(F)F)cc1)C1CCCN(C(=O)CN2C(=O)CSC2=O)C1 (configuration not stated)	-1	-3	4%	1	5
COc1ccc(-c2cccc(NC(=O)c3cccs3)c2)nn1	28	5	/	9	-1
COCCNC(=S)N(C)[C@H]1C[C@H]2c3cc(-c4ccccc4)ccc3CCN2C(=O)[C@H]1[C@H](C)O	/	-8	/	3	/
COn1c(-c2ccccc2)nc2ccc(Cl)cc21	20	-6	4%	-94*	-43
O=C(c1cc(-c2cccc(O)c2)on1)N1CCCC1	-1	-228*	-2%	-188*	-4
C=CCN1C(=O)S/C(=C/c2ccc(Sc3nc4ccccc4[nH]3)o2)C1=O	?	-5	/	-16	-21
COc1ccc(CCN(C)Cc2ccc(OCc3ccccc3)c(OC)c2)cc1OC	2	14	-12%	-79*	6
Cc1ccccc1C(=O)/C=C1/SCC(=O)N1C	1	-8	/	-82*	-4
O=C(O)c1cc(-c2ccc(Cl)cc2)n(-c2ccccc2)n1	4	i	-3%	9	8
COCCCN(C(=O)c1ccccc1F)c1nc(-c2ccc(OC)cc2)cs1	-1	1	11%	?	1
Fc1ccc(-n2nnc(-c3ccnc4ccccc34)n2)cc1	-1	-5	3%	-17	12
COc1ccc(C(=O)NC(C)CCc2ccccc2)cc1[N+](=O)[O-] (configuration not stated)	5	-6	10%	3	-2
COC(=O)c1cccc(Nc2ncnc3ccc(C)cc23)c1	?	-4	42%	0	-13
COc1ccc(N2CCN(CCNC(=O)Nc3cccc(C)c3C)CC2)cc1	2	10	?	-5	3
N=c1n(Cc2ccc(Cl)cc2)c2ccccc2n1CC(O)COc1ccccc1 (configuration not stated)	1	?	-5%	-85*	7

From PubChem BioAssay
